Measured values taken from the OligoGym collection.
Further: reference of the scale not given here.

What follows are sequences tested against TMEM130 (assay: pooled miR-30 sensor sort-seq; sequence = guide strand). Details: shRNA.
TTTATTTAGCAACAATGGCAGT gave a sensor-assay potency score (higher = more potent) of -0.968. For ATAGTTATAATAGACCACGGAG, the sensor-assay potency score (higher = more potent) was -0.516. In the case of TTCTGCTTCACAGCCCTCGTGG, the sensor-assay potency score (higher = more potent) is reported as -0.803. TAGTTATGGATTTTTAACCCTT was tested, and the sensor-assay potency score (higher = more potent) was -0.844. TATGTGTACAACCTTTAGTTAT gave a sensor-assay potency score (higher = more potent) of -1.54. TTCAAGGTCACGGTCATCTTTT was tested, and the sensor-assay potency score (higher = more potent) was -0.705. For TTGCTGAGTGGCATTCCGCAGG, the sensor-assay potency score (higher = more potent) was -0.984. TTGTCCTTGGCCACCAGGCTGG gave a sensor-assay potency score (higher = more potent) of -1.04. TTGGAAGGTCTGAATTAGGGTG was tested, and the sensor-assay potency score (higher = more potent) was 0.0908.

The sequences below were run against TMEM140 in the same assay as above. Details: shRNA.
Work on ATCACGAGGACTATGATGCTCA yielded a sensor-assay potency score (higher = more potent) of -0.61. TGACACTGTAGGGTGCTGGTGT was tested, and the sensor-assay potency score (higher = more potent) was 0.184. TTATAGAAGCCGATTCTCAGGT showed a sensor-assay potency score (higher = more potent) of 0.174. ATGAACAGCAGCTGGTCGCGCC was tested, and the sensor-assay potency score (higher = more potent) was -1.18. With AAGAGCGTAAAACATCAGGCAG the sensor-assay potency score (higher = more potent) was -0.966. TATGATGCTCATGAACAGCAGC showed a sensor-assay potency score (higher = more potent) of -0.769. With TATAGAAGCCGATTCTCAGGTT the sensor-assay potency score (higher = more potent) was 0.501. TCTCTCATCACTGTTGCACTGG showed a sensor-assay potency score (higher = more potent) of 0.0267. For TGCTCATGAACAGCAGCTGGTC, the sensor-assay potency score (higher = more potent) was -1.48. Work on TGTACTAAGAAGTCACAGGTGC yielded a sensor-assay potency score (higher = more potent) of 0.194. TAGAAGCCGATTCTCAGGTTGG was tested, and the sensor-assay potency score (higher = more potent) was -0.232. ATGCTCATGAACAGCAGCTGGT was tested, and the sensor-assay potency score (higher = more potent) was -1.09.

Each sequence was assayed against TMEM147 in the same assay as above. Details: shRNA.
For TTGGAGTCTATGCTCATCTGGA, the sensor-assay potency score (higher = more potent) was -0.274. With TCATAGCGTGTTATCATCCAGA the sensor-assay potency score (higher = more potent) was -0.557. With TATCAGGTCTGCCACATCCACG the sensor-assay potency score (higher = more potent) was -1.57. TTATCATCCAGACCTGAGCAGA was tested, and the sensor-assay potency score (higher = more potent) was -0.978. TAGAGCTGCCCAACTGCCCAGC was tested, and the sensor-assay potency score (higher = more potent) was -1.02. For TCTGGATGTACTTCCAGTCAAA, the sensor-assay potency score (higher = more potent) was -1.49. TTGTAGGTGATGAAGTAGGGGA was tested, and the sensor-assay potency score (higher = more potent) was -0.423. TAATGGACCAGACTGATGTTGG gave a sensor-assay potency score (higher = more potent) of -0.822. TAGACCTATCAGGTCTGCCACA showed a sensor-assay potency score (higher = more potent) of -1.51. TTGTACTCGGACAGGCCGCTGC gave a sensor-assay potency score (higher = more potent) of -1. TGTGGTACAGATCATAGCGTGT gave a sensor-assay potency score (higher = more potent) of -0.505.

What follows are sequences tested against TMEM156 in the same assay as above. Details: shRNA.
In the case of AATGTGTATACAATCATTCGGG, the sensor-assay potency score (higher = more potent) is reported as -0.0136. For TAGTTTATCGATTTCTCCTTGC, the sensor-assay potency score (higher = more potent) was -0.128. Sequence TTTATCGATTTCTCCTTGCTTG has a sensor-assay potency score (higher = more potent) of 0.0129. TTGTTGATCTTCCAGTGTGGTT was tested, and the sensor-assay potency score (higher = more potent) was -1.08. Work on TTTTATATCCATCTCCAGGTGC yielded a sensor-assay potency score (higher = more potent) of -0.346. TTTGTCTCTATGACTCTGCCAC showed a sensor-assay potency score (higher = more potent) of -0.207. With TACACTGAAGTTAAAGTGCTGA the sensor-assay potency score (higher = more potent) was 0.144. Sequence TAGATTGCAAACACACTTCCAG has a sensor-assay potency score (higher = more potent) of 0.703.
